Screening results as filed in PubChem.
HT1080 IDH1KD tx – qHTS for induction of synthetic lethality in tumor cells producing 2HG: qHTS for the HT-1080-IDH1KD cell line. HT-1080 IDH1 knockdown viability, ATP luminescence, 48 h. Potency, µM (titrated, usually from 46.1 µM), inactives show at the highest dose activity, negative = toxicity, usual class: cytotoxic. 360,000 compounds, 2% hits. AID 686971, 2013;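 also: potency is read from the fitted curve at half-maximal effect; 0% = DMSO wells and -100% = cell-free medium wells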
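% activity derives from luminescence (CellTiter-Glo), normalised to DMSO and no-cell wells. HT-1080-IDH1KD cells, 750/well, had 48 h compound exposure at 37 °C.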
HT1080-NT tox – qHTS for induction of synthetic lethality in tumor cells producing 2HG: qHTS for the HT-1080-NT fibrosarcoma cell line; AID 686970, 2013; 360,000 compounds, 1.6% hits; Potency, µM (titrated, usually from 46.1 µM), inactives show at the highest dose activity, negative = less viability, most hits filed as cytotoxic; HT-1080-NT fibrosarcoma viability, CellTiter-Glo ATP luminescence, 48 h;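 also: NT is the 2HG producing partner of a matched IDH1 knockdown line; potency is read from the fitted curve at half-maximal effect; 0% = DMSO-treated cells and -100% = media-only wells without cells; nearly all actives have a fitted effect of over 55% in size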
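Luminescent CellTiter-Glo readout after 48 hours of compound exposure at 37 degrees C defined viability of HT-1080-NT cells. Activity was normalized to DMSO wells and cell-free media wells; concentration-response curves were fitted and assigned curve classes.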
IL1B secr inh – qHTS for Inhibitors of Inflammasome Signaling: IL-1-beta AlphaLISA Primary Screen; THP-1 LPS/ATP IL-1B secretion, AlphaLISA, 16 h; stronger effect = lower value; activity change, % at 57.5 µM; 360,000 compounds, 4.7% hits; in the data active = activity change below about -50%; inconclusive = mostly about -30% to -49%
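Secreted IL-1B measured by AlphaLISA bead assay after 16 h compound exposure of THP-1 cells; compounds (final up to 57.5 uM) added 1 h before LPS (250 ng/mL) and ATP (1.25 mM) stimulation; lower signal means less secretion.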
TDP1 cell CPT – qHTS for Inhibitors of human tyrosyl-DNA phosphodiesterase 1 (TDP1): qHTS in cells in presence of CPT | chicken DT40 Tdp1-/-;hTDP1 cells + 20 nM CPT, ATP luminescence, 48 h | Potency, µM (highest dose often 46.2 µM), for inactives: top-dose activity change, negative = growth inhibition, actives largely listed as inhibitors | 420,000 compounds, 12% hits; also: potency is read from the fitted curve at half-maximal effect; nearly all actives have a fitted effect of over 55% in size
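Chicken DT40 Tdp1-/- cells stably complemented with human TDP1 were seeded at 400 cells/well in medium containing 20 nM camptothecin, exposed to pin-transferred compounds, and grown at 37 °C for at least 48 hr. Viability was read as ATP luminescence.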
TDP1 cell noCPT – qHTS for Inhibitors of human tyrosyl-DNA phosphodiesterase 1 (TDP1): qHTS in cells in absence of CPT; DT40 Tdp1-/- hTDP1 cells, no CPT, ATP luminescence, 48 h; Potency, µM (series often up to 46.2 µM), for the others: top-dose activity change, negative = growth inhibition, hits mostly inhibitors; 420,000 compounds, 15% hits; AID 686978, 2013; also: potency is read from the fitted curve at half-maximal effect; nearly all actives have a fitted effect of over 55% in size
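Cells were dispensed at 400 per well, compounds added by pin tool, plates incubated ≥48 hr at 37 °C, then CellTiter-Glo added for 30 min at room temperature before luminescence reading. Line: DT40 Tdp1-/- complemented with hTDP1; camptothecin omitted.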
* marks the source's active call; other numbers are inactive results; ? = inconclusive; · = no result given; [ ] = another dose, or the depositor's remark. Hits are enriched below; roughly 19% of the tested compounds scored in any of these assays. Unless noted, calls follow the shape of the dose curve; as a rule, active = well fitted curve in the direction sought with a large enough effect; inconclusive = small, poorly fitted or top-dose-only effect, or another doubt; inactive = no such curve, though single readings can be large; an effect the other way counts as inactive or inconclusive. Unless noted, % is scaled to controls: 0 for no effect and ±100 for the full control effect.

SMILES	HT1080 IDH1KD tx	HT1080-NT tox	IL1B secr inh	TDP1 cell CPT	TDP1 cell noCPT
Cc1ccc(C(=O)c2cc([N+](=O)[O-])ccc2N2CC(C)OC(C)C2)cc1 (stereo not drawn)	?	18µM*	33	5.8µM*	3.3µM*
O=C(CNC(=O)c1ccco1)OCC(=O)c1ccc([N+](=O)[O-])cc1	0%	6%	-76*	?	?
COc1ccc(-c2cc(-c3ccccc3)nc(NN)n2)cc1OC	?	?	?	3.7µM*	?
CC1(Cc2ccccc2C#N)C(=O)Nc2ccc(OC(F)(F)F)cc21 (stereo not drawn)	-8%	1%	-22	-29%	-28%
OC(c1cccnc1)c1ccc2c(c1)CN(Cc1cn(-c3ccccc3)nc1-c1ccccc1)CCO2 (stereo not drawn)	·	·	·	-9%[9.04 µM]	?
CCOc1cc(NC(=O)CC(C)C)c(OCC)cc1NC(=O)CCn1nnc2ccccc21	-1%	-1%	-9	-8%	-14%
C#CCOCCOCCOCCNc1nc(N2CCN(C(=O)CCCCCCCCCCNC(=O)[C@@H](CCC(=O)O)n3cc(CCCCCN)nn3)CC2)nc(N2CCN(C(=O)CCCCCCCCCCNC(=O)[C@H]([C@@H](C)CC)n3cc(CCCCCN)nn3)CC2)n1	-3%	-18%	-95*	-6%	?
Cc1cccc(C)c1NC(=O)CN(C)C(C)C(=O)Nc1ccccc1-c1ccccc1 (stereo not drawn)	8%	-2%	-6	?	-23%
Cc1ccccc1CC1C(=O)Nc2ccc(Br)cc21 (stereo not drawn)	·	·	·	-27%	?
O=C(COc1ccccc1F)Nc1ccc2nc(SCc3ccccc3)sc2c1	·	·	·	-26%	-20%
COc1cc(C(=O)Nc2ccccc2OCc2cc(=O)n3c(C)csc3n2)cc(OC)c1OC	·	·	·	-24%	-28%
Cc1ccccc1NC(=O)CSc1cn(CC(=O)N(C(C)C)C(C)C)c2ccccc12	·	·	·	?	15µM*
S=C(NN=C(C1CC1)C1CC1)Nc1ccccc1	2%	13%	4	21µM*	?
Nc1ccc(N(CCO)CCO)cc1	-8%	-15%	-8	12µM*	21µM*
COc1ccc(C)cc1NC(=O)CNC(C)C(=O)Nc1ccc(C(C)=O)cc1 (stereo not drawn)	-1%	6%	45	0%	2%
O=C1CCN(CCc2ccccc2)CCN1[C@H](CO)Cc1ccccc1	2%	1%	2	-21%	-26%
O=C(CSc1nnc(Cn2nnc3ccccc32)o1)N(Cc1ccc(Cl)cc1)c1ccccc1	3.3µM*	-5%	-52*	7.3µM*	7.3µM*
Cc1ccccc1S(=O)(=O)N1CCN(C)CC1	7%	9%	-7	13%	0%
COc1cccc(CN(C)C(=O)CSC(C)C(=O)Nc2cc(C)on2)c1OC (stereo not drawn)	0%	-2%	9	-5%	-5%
CC[C@]1(O)C[C@@H]2CN(CCc3c([nH]c4ccccc34)[C@@](C(=O)OC)(c3cc4c(cc3OC)N(C)C3[C@]45CCN4CC=C[C@](CC)(C45)[C@@H](OC(C)=O)[C@]3(O)C(=O)OC)C2)C1 (stereo partly drawn)	·	·	·	0.025µM*	0.016µM*
O=C(CN1C(=O)C(=O)N(C2CCCC2)C1=O)Nc1ccccc1OC(F)F	1%	3%	0	1%	8%
O=C1CN(c2ccc(F)cc2)C(=S)N1c1ccccc1	15%	1%	8	11%	-3%
NC(CCc1ccccc1)c1csc(NC(=O)Nc2cccc(Cl)c2)n1 (stereo not drawn)	?	?	-61*	26µM*	23µM*
Cc1ccccc1Nc1nc(N)nc(CN(C)Cc2ccccc2Cl)n1	?	?	-24	-26%	?
COc1ccccc1CN1C[C@@H]2C[C@@H](c3cccc(O)c3)N3CCC[C@@]23C1=O	-3%	-13%	8	8%	-25%
SMILES	HT1080 IDH1KD tx	HT1080-NT tox	IL1B secr inh	TDP1 cell CPT	TDP1 cell noCPT
COCCN1C(=O)N[C@@H](c2cccc(C(F)(F)F)c2)C(C(=O)OC)=C1C	2%	-2%	23	?	-17%
Cc1cc(C(=O)OCC(=O)N2CC(C)OC(C)C2)ccc1[N+](=O)[O-] (stereo not drawn)	-5%	-1%	40	-7%	-19%
CCN(CCC#N)c1ccc(/C=C/c2ccnc3ccccc23)cc1	·	·	·	?	20µM*
CCC1Oc2ccccc2N(CC(=O)NCc2cc(OC)ccc2OC)C1=O (stereo not drawn)	·	·	·	?	13µM*
Cc1ccc(CNS(=O)(=O)c2cn(C)c(=O)n(C)c2=O)cc1	3%	7%	-13	17%	-1%
Cn1c(NC(=O)c2ccc(F)cc2)c(-c2ccccn2)c(=O)c2ccccc21	2%	4%	23	-3%	-17%
COc1ccc(CNc2ncncc2-c2c(C)noc2C)c(OC)c1	·	·	·	3%	5%
O=S(=O)(Nc1cccc(-c2ccc(N3CCCC3)nn2)c1)c1ccccc1C(F)(F)F	·	·	·	3%	-11%
c1coc(-c2nc3ccccc3nc2-c2ccco2)c1	?	-20%	?	18µM*	?
Cc1cn([C@H]2C[C@H](O)[C@@H](COS(=O)(=O)O)O2)c(=O)[nH]c1=O	-1%	1%	7	3.7µM*	1.6µM*
O=C(/C=C/NNC(=O)c1cccc(Br)c1)c1cccc(Br)c1	?	?	-2	?	?
Cc1cc(C(=O)COC(=O)c2ccccc2O)c(C)n1Cc1cccs1	?	-3%	?	?	15µM*
CN(Cc1ccccc1)C(c1cc2ccccc2o1)c1nnnn1C(C)(C)C (stereo not drawn)	-19%	-18%	-8	?	18µM*
CCO[C@H]1OC(C(=O)N2CCN(Cc3ccccc3)CC2)=C[C@@H](c2ccc(C(F)(F)F)cc2)[C@@H]1CCCO	-12%	-3%	-60*	21µM*	15µM*
COc1ccc(C(=O)NN/C=C/C(=O)c2ccc(Br)cc2)cc1	-26%	-18%	69	23µM*	?
COc1ccccc1N1CCN(C(=O)CCc2ccc(S(=O)(=O)NC(C)C)cc2)CC1	-2%	5%	27	?	18µM*
